Reference: PubChem BioAssay
Active and inactive are the calls of the source.

Experiments:
[1] = small molecules captured by biotinylated probe aFSTL3 – biochemical, small-molecule microarray, fluorescence 635/667, stem cell growth factor project, primary screen (AID 1064); conditions: higher = more signal;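 also: measures binding of the biotinylated anti-FSTL3 antibody to printed compounds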
[2] = binders from COS7 lysate, DM2A8 probe, primary screen, torsin A project, cell lysate, small-molecule microarray, fluorescence 635/667 (AID 1065); conditions: higher = more signal, COS7 lysate expressing mutant human TOR1A
[3] = small molecules captured by biotinylated probe aFGF2 – biochemical, small-molecule microarray, fluorescence 635/667, stem cell growth factor project, primary screen (AID 1067); conditions: higher = more signal;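 also: measures binding of biotinylated aFGF2 protein to printed compounds on slides; z-score merges feature fluorescence and signal-to-noise across triplicate slides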
[4] = small molecules captured by biotinylated probe aFGF10 – biochemical, small-molecule microarray, fluorescence 635/667, stem cell growth factor project, primary screen (AID 1071); conditions: higher = more signal;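 also: score merges 667 nm spot intensity and signal to noise from triplicate slides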
[5] = molecular target: Neurogenic locus notch homolog protein 2 (Homo sapiens) (UniProt Q04721); test: small molecules binding Notch2 protein – biochemical, small-molecule microarray, 635 nm fluorescence, stem cell growth factors, primary screen (AID 1073); conditions: higher = more signal
[6] = molecular target: Pro-neuregulin-1, membrane-bound isoform (Homo sapiens) (UniProt Q02297); test: small molecules binding neuregulin-1 protein – biochemical, small-molecule microarray, fluorescence 635/667, psychiatric disease protein project, primary screen (AID 1075); conditions: NRG1 binding, 635 nm fluorescence, higher = more signal;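 also: score combines 667 nm spot fluorescence with signal to noise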
[7] = test system: Neuregulin-1 EGF-like domain; test: small molecules binding NRG1 EGF domain – biochemical, small-molecule microarray, 635 nm fluorescence, primary screen (AID 1081); conditions: higher = more signal;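 also: binding of the protein to compounds printed on small-molecule microarray slides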
[8] = FRG1 expression reporter modulators in myotubes – cell-based, C2C12 myotubes, firefly/Renilla luciferase, luminescence, FRG1 inhibition for FSHD, primary screen (AID 1084); conditions: FRG1 promoter luciferase, higher = more signal, called active from +8 up or from −8 down
[9] = small molecules captured by biotinylated probe aFST – biochemical, small-molecule microarray, fluorescence 635/667, stem cell growth factor project, primary screen (AID 1086); conditions: higher = more signal;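 also: score merges 667 nm fluorescence with signal-to-noise of each printed compound spot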
[10] = binders of probe aHhip on microarray, primary screen, stem cell growth factor project, biochemical, small-molecule microarray, fluorescence 635/667 (AID 1087); conditions: higher = more signal;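 also: score merges spot fluorescence at 667nm with spot signal to noise ratio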

Sequence of Neurogenic locus notch homolog protein 2 (Homo sapiens) (Q04721 whole entry, looked up, canonical isoform): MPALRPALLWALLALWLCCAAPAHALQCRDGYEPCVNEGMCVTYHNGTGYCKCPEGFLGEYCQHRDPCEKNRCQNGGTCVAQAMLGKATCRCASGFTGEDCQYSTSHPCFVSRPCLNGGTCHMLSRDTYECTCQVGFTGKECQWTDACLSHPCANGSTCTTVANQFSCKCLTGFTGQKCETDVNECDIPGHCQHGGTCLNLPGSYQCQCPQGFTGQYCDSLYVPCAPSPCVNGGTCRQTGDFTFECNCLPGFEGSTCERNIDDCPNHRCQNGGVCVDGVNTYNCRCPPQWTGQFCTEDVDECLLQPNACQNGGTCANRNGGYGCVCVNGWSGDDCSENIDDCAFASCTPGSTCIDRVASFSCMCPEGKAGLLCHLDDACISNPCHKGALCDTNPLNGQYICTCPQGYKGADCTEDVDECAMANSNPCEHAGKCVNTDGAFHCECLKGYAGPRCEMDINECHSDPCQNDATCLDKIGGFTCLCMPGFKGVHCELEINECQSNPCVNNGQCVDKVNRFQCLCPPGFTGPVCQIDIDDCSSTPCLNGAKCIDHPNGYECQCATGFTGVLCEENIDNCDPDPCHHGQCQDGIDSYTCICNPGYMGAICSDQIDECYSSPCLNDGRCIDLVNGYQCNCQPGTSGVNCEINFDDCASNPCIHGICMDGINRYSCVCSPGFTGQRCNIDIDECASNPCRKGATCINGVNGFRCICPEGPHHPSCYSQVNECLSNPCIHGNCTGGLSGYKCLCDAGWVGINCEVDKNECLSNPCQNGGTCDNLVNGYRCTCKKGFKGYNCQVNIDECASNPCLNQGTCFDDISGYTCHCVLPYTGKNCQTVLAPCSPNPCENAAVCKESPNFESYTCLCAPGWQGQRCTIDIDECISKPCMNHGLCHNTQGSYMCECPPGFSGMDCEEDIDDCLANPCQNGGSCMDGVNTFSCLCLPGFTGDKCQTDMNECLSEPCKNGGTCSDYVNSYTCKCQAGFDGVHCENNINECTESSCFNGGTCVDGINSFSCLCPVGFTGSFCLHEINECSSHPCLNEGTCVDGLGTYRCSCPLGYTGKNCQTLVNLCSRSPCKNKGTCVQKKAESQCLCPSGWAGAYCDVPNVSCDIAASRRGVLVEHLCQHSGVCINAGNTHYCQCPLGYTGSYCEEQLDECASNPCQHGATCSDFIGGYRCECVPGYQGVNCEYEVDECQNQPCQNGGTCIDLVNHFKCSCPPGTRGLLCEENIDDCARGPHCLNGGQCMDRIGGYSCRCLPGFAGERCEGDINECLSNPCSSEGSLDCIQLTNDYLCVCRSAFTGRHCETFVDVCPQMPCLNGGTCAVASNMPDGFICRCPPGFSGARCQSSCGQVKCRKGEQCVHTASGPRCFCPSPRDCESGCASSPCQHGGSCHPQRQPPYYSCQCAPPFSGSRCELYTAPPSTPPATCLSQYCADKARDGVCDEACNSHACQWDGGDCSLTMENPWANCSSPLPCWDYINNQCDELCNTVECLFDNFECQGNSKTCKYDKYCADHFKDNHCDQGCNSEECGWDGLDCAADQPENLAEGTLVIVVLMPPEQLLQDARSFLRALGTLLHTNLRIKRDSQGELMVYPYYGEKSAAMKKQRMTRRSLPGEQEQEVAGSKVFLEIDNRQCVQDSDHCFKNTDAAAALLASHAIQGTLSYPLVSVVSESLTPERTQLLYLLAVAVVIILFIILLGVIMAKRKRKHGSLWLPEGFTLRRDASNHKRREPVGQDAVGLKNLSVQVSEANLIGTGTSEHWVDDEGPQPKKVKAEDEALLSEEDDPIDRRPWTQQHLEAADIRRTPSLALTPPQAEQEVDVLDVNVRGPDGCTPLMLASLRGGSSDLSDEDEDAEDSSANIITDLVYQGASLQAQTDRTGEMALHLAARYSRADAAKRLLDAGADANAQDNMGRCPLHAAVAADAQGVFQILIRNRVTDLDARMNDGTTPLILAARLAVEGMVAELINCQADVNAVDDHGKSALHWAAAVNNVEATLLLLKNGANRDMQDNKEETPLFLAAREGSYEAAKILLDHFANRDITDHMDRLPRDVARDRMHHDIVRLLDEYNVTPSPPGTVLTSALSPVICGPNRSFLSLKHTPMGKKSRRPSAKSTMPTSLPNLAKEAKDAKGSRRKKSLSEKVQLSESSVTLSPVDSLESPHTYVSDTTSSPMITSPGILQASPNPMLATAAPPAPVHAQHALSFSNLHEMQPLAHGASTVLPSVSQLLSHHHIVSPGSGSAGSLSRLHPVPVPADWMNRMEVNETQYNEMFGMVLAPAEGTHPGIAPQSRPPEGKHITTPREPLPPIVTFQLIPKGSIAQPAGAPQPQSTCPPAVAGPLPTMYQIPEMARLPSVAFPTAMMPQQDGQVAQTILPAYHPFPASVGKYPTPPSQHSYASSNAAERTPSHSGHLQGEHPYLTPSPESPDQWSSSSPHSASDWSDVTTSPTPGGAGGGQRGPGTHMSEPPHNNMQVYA
Sequence of Pro-neuregulin-1, membrane-bound isoform (Homo sapiens) (Q02297 whole entry, looked up, the tested form may be a part, canonical isoform): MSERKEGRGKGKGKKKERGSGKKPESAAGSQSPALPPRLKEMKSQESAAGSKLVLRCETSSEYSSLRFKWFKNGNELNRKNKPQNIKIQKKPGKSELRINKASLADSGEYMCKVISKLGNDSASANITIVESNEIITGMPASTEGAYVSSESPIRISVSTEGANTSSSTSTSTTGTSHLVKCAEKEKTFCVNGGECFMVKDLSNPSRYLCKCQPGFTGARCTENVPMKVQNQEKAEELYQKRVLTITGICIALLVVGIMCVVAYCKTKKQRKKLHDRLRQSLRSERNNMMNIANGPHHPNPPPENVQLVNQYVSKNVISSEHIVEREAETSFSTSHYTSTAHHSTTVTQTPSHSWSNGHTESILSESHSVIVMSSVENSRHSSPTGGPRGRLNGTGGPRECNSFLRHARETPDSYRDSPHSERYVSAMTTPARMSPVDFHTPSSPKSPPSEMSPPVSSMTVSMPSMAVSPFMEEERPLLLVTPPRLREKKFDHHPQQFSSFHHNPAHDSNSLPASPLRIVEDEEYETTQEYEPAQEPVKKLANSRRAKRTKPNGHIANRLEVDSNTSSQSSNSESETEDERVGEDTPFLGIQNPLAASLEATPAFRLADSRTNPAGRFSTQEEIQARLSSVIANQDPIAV

SMILES | composite z-score [1] | composite z-score [2] | composite z-score [3] | composite z-score [4] | composite z-score [5] | composite z-score [6] | composite z-score [7] | z-score [8] | composite z-score [9] | composite z-score [10]
COCCOC(=O)N1C(=O)[C@@]2(c3cc(C#CC4=CCCCC4)ccc31)[C@H](C(=O)N1CCc3cc(OC)c(OC)cc3C1)[C@H]1C(=O)O[C@H](c3ccccc3)[C@H](c3ccccc3)N1[C@@H]2c1ccc(O)cc1 | -0.0908 | 0.271 | 0.0216 | 1.15 | 1.5 | 1.79 | 1.25 | -0.514 (inactive) | 0.153 | 0.0515
COCCOC(=O)N1C(=O)[C@@]2(c3cc(C#CC4=CCCCC4)ccc31)[C@H](c1ccc(OCCO)cc1)N1[C@H](c3ccccc3)[C@H](c3ccccc3)OC(=O)[C@H]1[C@@H]2C(=O)N1CCCCCCC1 | 2.32 | 0.945 | 0.303 | 0.474 | 1.37 | 1.07 | 1.13 | -1.62 (inactive) | 2.12 | 1.9
COC(=O)[C@@]1(CCC(=O)OC(C)(C)C)N=C(c2ccc(OCCCO)cc2)O[C@H]1c1ccccc1CN=[N+]=[N-] | 0.0643 | -0.13 | -0.12 | -0.191 | -0.066 | 0.118 | 0.148 | -2.14 (inactive) | -0.04 | 0.21
COCC(=C=CC[C@@H](O)c1ccc(OCCO)cc1)C[C@@H](O)COCc1ccccc1 | 0.158 | -0.187 | -0.015 | 0.734 | 0.726 | 1.11 | 1.07 | -1.1 (inactive) | 0.543 | 0.111
C=CCC(OC(C)=O)[C@@H]1[C@@H](N(Cc2cc3ccccc3o2)C(=O)c2ccc(-c3ccccc3)cc2)c2cc(OCCCO)ccc2N1C(=O)c1ccc2ccccc2n1 (stereo not given in full) | -0.128 | -0.0562 | -0.128 | 0.0599 | -0.234 | 0.0289 | -0.464 | -1.47 (inactive) | 0.268 | 0.417
[N-]=[N+]=NCc1ccccc1C[C@]1(C(=O)O)COC(c2ccc(OCCCO)cc2)=N1 | 0.895 | -0.167 | -0.0213 | -0.461 | -0.664 | 1.57 | 0.0238 | 0.277 (inactive) | 0.0273 | 0.2
C=CCC(OC(C)=O)[C@@H]1[C@@H](N(Cc2ccc(-c3cccc(C(F)(F)F)c3)o2)C(=O)c2cccc3ccccc23)c2cc(OCCCO)ccc2N1C(=O)c1ccc2ccccc2c1 (stereo not given in full) | 0.125 | -0.132 | -0.0909 | 0.224 | -0.365 | 0.62 | -0.332 | 0.141 (inactive) | -0.0637 | -0.15
COC(=O)C(CC#Cc1ccc2c(c1)[C@]1(C(=O)N2)[C@H](c2ccc(O)cc2)N2[C@H](c3ccccc3)[C@H](c3ccccc3)OC(=O)[C@H]2[C@@H]1C(=O)N1CCc2cc(OC)c(OC)cc2C1)C(=O)OC | -0.312 | 0.475 | -0.0692 | 0.59 | 1.07 | 0.296 | 1.27 | 1.63 (inactive) | 0.652 | -0.0755
CN1C(=O)[C@]2(CCS(=O)(=O)c3ccccc3)N=C(c3ccc(OCCCO)cc3)O[C@@H]2c2ccccc21 | 0.511 | 0.485 | -0.0984 | 0.255 | 0.768 | 1.75 | 1.41 | -0.34 (inactive) | 0.135 | 0.238
CCOC(=O)C[C@H]1[C@H](OC(=O)c2cc3ccccc3oc2=O)[C@@H](NC(=O)C2CCCCC2)c2cc(OCCCO)ccc2N1C(=O)Cc1ccc(OC)cc1 | -0.0716 | 0.714 | 0.0066 | 0.65 | 0.54 | 0.052 | 0.72 | 0.198 (inactive) | 0.352 | -0.201
NCCCC[C@@H]1NC(=O)[C@H]2C[C@@H](C(=O)NCc3ccc(F)cc3)[C@@H](c3ccc(O)cc3)N2C1=O | 1.85 | 0.0239 | 0.113 | 0.492 | 0.531 | 2.12 | 1.3 | 5.15 (inactive) | 1.75 | 0.0947
COc1ccc(CC[C@H](O)c2cccc(OCC(=O)OC(C)(C)C)c2)cc1 | -0.386 | 1.08 | 0.106 | 0.359 | 0.966 | 0.576 | 0.977 | -0.0488 (inactive) | 0.736 | 0.136
CN(C)C(=O)[C@@]1(CCS(=O)(=O)c2ccccc2)N=C(c2ccc(OCCCO)cc2)O[C@H]1c1ccccc1N=[N+]=[N-] | -0.35 | 0.259 | 0.167 | 0.792 | 1.32 | 1.55 | 0.551 | 0.401 (inactive) | 1.49 | -0.0994
O=C1OCCC=C[C@H]2OC34C=CCN(c5ccc(Cl)cc5)C(=O)[C@H]3N(CCO)C(=O)[C@@H]4C12 (stereo not given in full) | 0.0828 | 1.85 | -0.166 | -0.434 | -0.568 | -0.666 | -0.501 | -0.0731 (inactive) | -0.564 | -0.0618
C=C(/C(=C/C[C@H](OC(=O)c1ccncc1)c1ccccc1OCCO)c1cc(C(=O)OC)ccc1OC)C(C)C | -0.0165 | 0.229 | -0.01 | 0.605 | 0.267 | 1.1 | 1.28 | -1 (inactive) | 0.265 | -0.249
C=CCC(OC(C)=O)[C@@H]1[C@@H](N(Cc2cc3ccccc3o2)C(=O)Cc2ccc(OC)cc2)c2cc(OCCCO)ccc2N1C(=O)Cc1ccc2ccccc2c1 (stereo not given in full) | 0.0169 | -0.94 | -0.0348 | -0.377 | -0.368 | -0.359 | 0.331 | -0.906 (inactive) | 0.0598 | 0.0505

SMILES | composite z-score [1] | composite z-score [2] | composite z-score [3] | composite z-score [4] | composite z-score [5] | composite z-score [6] | composite z-score [7] | z-score [8] | composite z-score [9] | composite z-score [10]
Cc1ccccc1C(O)C1C=CC2C(=O)N(c3ccccc3)C(=O)C2N1Nc1ccccc1F (stereo not given) | 0.397 | 0.0771 | 0.213 | 0.737 | 1.16 | 2.15 | 0.93 | -1.35 (inactive) | 1.19 | -0.0994
CC(C)C[C@@H]1NC(=O)[C@@H]2C[C@H](C(=O)NCCCC[N+](C)(C)C)[C@H](c3ccc(O)cc3)N2C1=O | -0.358 | 1.4 | -0.116 | 0.639 | 0.113 | 1.54 | 1.32 | 0.53 (inactive) | 0.221 | 0.319
CO[C@H]1O[C@H](CO)[C@@H](OC(=O)Nc2ccc3c(c2)OCO3)[C@@H]2OC(=O)[C@@H](Cc3ccccc3)C/C=C/C[C@H](Cc3ccccc3)C(=O)O[C@@H]12 | -0.276 | -0.0172 | 0.0631 | 0.984 | 1.12 | 0.995 | 0.976 | -0.277 (inactive) | 0.508 | 0.0373
COc1ccc(C#Cc2ccc3c(c2)[C@]2(C(=O)N3)[C@H](C(=O)Nc3nc4ccccc4s3)[C@H]3C(=O)O[C@H](c4ccccc4)[C@H](c4ccccc4)N3[C@@H]2c2ccc(OCCO)cc2)cc1 | -0.113 | 1.45 | 0.0015 | 0.977 | 1.5 | 1.31 | 1.08 | 4.94 (inactive) | 0.349 | -0.216
COC(=O)[C@@H]1N=C(c2ccc(OCCCO)cc2)O[C@@H]1c1ccccc1CN=[N+]=[N-] | 0.879 | -0.744 | 0.0062 | -0.784 | -0.549 | 1.21 | 0.945 | 1.81 (inactive) | 0.646 | 0.291
[N-]=[N+]=NCc1ccccc1[C@@H]1OC(c2ccc(OCCCO)cc2)=N[C@]1(Cc1ccccc1)C(=O)NCc1ccccc1 | -0.158 | -0.649 | 0.227 | 0.22 | 1.3 | 1.56 | 0.744 | -2.16 (inactive) | 0.846 | 0.0373
Cc1ccc(F)cc1S(=O)(=O)N[C@@H]1CCN(Cc2ccc3c(c2)OCO3)C1 | -0.125 | 0.267 | -0.135 | -0.0066 | -0.898 | -0.474 | -0.276 | -4.06 (inactive) | -0.264 | -0.0994
CCCCCCCCCCC(O)C1C=CC2C(=O)N(C)C(=O)C2N1N1CCCCC1 (stereo not given) | 0.449 | -0.346 | -0.213 | -1.1 | -1.96 | 0.252 | -0.413 | -0.635 (inactive) | -0.744 | -0.0423
COC(=O)[C@@]1(Cc2ccc(OC)cc2)[C@@H]2[C@@H](CC(=O)[C@H]2CC(=O)C(=O)N2CCCC2)CN1C(=O)c1ccccc1 | 2.42 | 0.296 | 0.926 | 0.884 | 1.69 | 1.94 | 1.24 | 1.31 (inactive) | 2.67 | 2.65
C=CC[C@]1(C(=O)OC)N=C(c2ccc(OCCCO)cc2)O[C@H]1c1ccccc1N=[N+]=[N-] | 0.638 | 0.402 | 0.288 | 1.13 | 1.42 | 1.5 | 1.4 | 3.21 (inactive) | 1.03 | 0.33
C=CCC(OC(C)=O)[C@@H]1[C@@H](N(Cc2ccc(-c3ccccc3)cc2)C(=O)c2ccc(-c3ccccc3)cc2)c2cc(OCCCO)ccc2N1C(=O)c1ccc2ccccc2n1 (stereo not given in full) | 0.0997 | 0.185 | -0.0945 | 0.0767 | -0.332 | 0.211 | -0.359 | -0.0161 (inactive) | 0.212 | 0.347
O=C(NCC(F)(F)F)[C@@H]1c2ccccc2C(=O)N(CC23CC4CC(CC(C4)C2)C3)[C@H]1c1ccc(CO)cc1 | -0.473 | 0.371 | -0.0549 | 0.353 | 0.958 | 0.553 | 1.21 | -3.95 (inactive) | 0.195 | -0.0776
C=CCC(OC(C)=O)[C@@H]1[C@@H](N(Cc2ccc(-c3cccc(C(F)(F)F)c3)o2)C(=O)Cc2ccc(F)cc2)c2cc(OCCCO)ccc2N1C(=O)c1ccc2ccccc2c1 (stereo not given in full) | 0.196 | 0.167 | -0.133 | -0.428 | -0.58 | -0.28 | -0.0656 | 0.512 (inactive) | 0.487 | -0.0994
C=C(CC1([C@@H](NP(=O)(c2ccccc2)c2ccccc2)[C@H]2C[C@@H]2CCN(C(=O)OCC)S(=O)(=O)c2ccc(C)cc2)CC1)c1ccccc1 | 0.0862 | -0.163 | 0.226 | 0.821 | 1.67 | 1.38 | 1.12 | 0.894 (inactive) | 1.5 | 0.128
CCC[C@@H]1C=C(C(=O)OCC)[C@H](c2ccccc2)N1S(=O)(=O)c1ccc(C)cc1 | 0.483 | 0.379 | 0.137 | 0.88 | 1.66 | 1.09 | 1.06 | -1.56 (inactive) | 1.2 | -0.105
CN(C)CCCC[C@@H]1NC(=O)[C@@H]2C[C@H](C(=O)NCc3ccc(F)cc3)[C@H](c3ccc(O)cc3)N2C1=O | 0.274 | 0.295 | -0.103 | 0.203 | -0.446 | 0.625 | 1.49 | 0.254 (inactive) | -0.512 | -0.191
